From article PMC12136788
Substitutions are numbered along the chain they refer to. The full ranking holds about 24,000 sequences; the median of “enrichment r” is about 0.99, and the highest 2% start at about 3.7. This is one part of a sample in which the highest values are shown more often than they occur.

T1: UNK ZnF1-3 (human, UniProt Q9C0B0 31-174)
T1 sequence: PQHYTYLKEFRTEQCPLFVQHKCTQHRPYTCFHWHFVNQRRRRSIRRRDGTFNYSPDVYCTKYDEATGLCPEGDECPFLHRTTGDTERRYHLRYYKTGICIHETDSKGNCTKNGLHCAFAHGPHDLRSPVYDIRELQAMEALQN

B1: chr4:88367131:88367132:-_ENSMUSG00000070923_ENSMUST00000094993|mus_mus|FALSE|FALSE (ssRNA)
RNA: GGGAGUUCUACAGUCCGACGAUCUUGGUAAUUGCUUGCUUCCAAAAGUAAAUUCACACAGGUAUUGUCUGUUCUCAUGAAAUCUACUGUCUGCACAUAGUUGAUGAGAUCCUGUGGUGUCAUCAGUGGAAAGCGAAUAUUCUUCAACAGAGGAUUGAGCAUCA
B2: chr12:16048344:16048345:+_ENSG00000023734_ENST00000419869|hu_hu|hu_hu_hu_mus_True|78_98 (ssRNA)
RNA: GGGAGUUCUACAGUCCGACGAUCAGAUCGUCCAUAAGUUAUAACCAAAAUCUCUCCCUCAGGAAUAUACUCCAUGCUGCUAACAGACAUAUUAAAAUUCAGAGAUUUCACUUCUGUCAUUGUGGCAUGAUCCCAGAGCCGAACCAACAGAGGAUUGAGCAUCA
B3: 201281127_201284068_384_CDS_ENSG00000196141_ENST00000360760|human|control|control (ssRNA)
RNA: GGGAGUUCUACAGUCCGACGAUCCGGCUGCAGGGGCCCUGCCUCAGGCCUCUCCACCUUGUCUUUAGCAUCUUUGUUGCCUUGAUGCUGCUUGGACUUGCUUCUUUUUCUUUUAUUGUUCUUCUUUUUUCCUGUCAUAUUCCACAACAGAGGAUUGAGCAUCA
B4: chr4:144460044:144460045:+_ENSG00000153147_ENST00000283131|hu_mus|hu_hu_hu_mus_False|1_78 (ssRNA)
RNA: GGGAGUUCUACAGUCCGACGAUCACGGUCCAUAGCCUGAAGAUCAACUUGCGGAUUCCAAUCAGAAUCAUAUAAAAUGACUACAUCAGCAGUUGCAAGAUUGAUGCCCAGACCACCAGCACGUGUGCUUAGCAUAAAAACAAACAACAGAGGAUUGAGCAUCA
B5: 32049908_32050383_1188_CDS_ENSMUSG00000039262_ENSMUST00000036691|mouse|control|control (ssRNA)
RNA: GGGAGUUCUACAGUCCGACGAUCUUCUUUCCCAUCUUGGUCGUUCAUCUGGAACUGUCUGAAAGGAACACGGGGUUCCAGGCGGAGCUGAGGAAGGGGAAAAGAGCUUCGUUCCACCGUAGUCUGGUUCUCUGAUGACUGUGGCAACAGAGGAUUGAGCAUCA
B6: chr16:1859243:1859244:-_ENSG00000063854_ENST00000397353|hu_mus|FALSE|FALSE (ssRNA)
RNA: GGGAGUUCUACAGUCCGACGAUCAAUUAACUGAAAAGUAGACUGUCCUGCAUUAGCAGCAGGCCAGUCGGUUAGAAGUCCCUGUCCCAGCGUGGGUGUGCCUCAGUCCCGAGGCACCUUGAACUGGUCCUUCUCCCUGCGGAUCAACAGAGGAUUGAGCAUCA
B7: chr10:70021928:70021929:-_ENSMUSG00000037747_ENSMUST00000162251|mus_hu|motif|central (ssRNA)
RNA: GGGAGUUCUACAGUCCGACGAUCAUGCUUCAGUGGAAAACAUCUGGUGAUAAAAAUGGACAACAGAGGACCAAUGCUCCGGAGGGAGGAAAAGGGGCUGAGUAAGAAUAAGAAAAGUGGGCAUUAACGUCCAACACUGAUAUUCAACAGAGGAUUGAGCAUCA
B8: chr19:15981513:15981514:-_ENSMUSG00000024640_ENSMUST00000025542|mus_hu|motif|central (ssRNA)
RNA: GGGAGUUCUACAGUCCGACGAUCUAAAGCAUCAUCUCCUUUGGCAUUGCCAAUGCGGAAUGGAAUAUUCAUCUUGCUUCGGUUUUGGGGCUCCACUGGACAAACGUAGAAUCCUUGAGAAUUAUCAAUAAUCUCAUAAAUUGUCAACAGAGGAUUGAGCAUCA
B9: chr2:122485053:122485054:-_ENSG00000155438_ENST00000285814|hu_mus|FALSE|FALSE (ssRNA)
RNA: GGGAGUUCUACAGUCCGACGAUCUAAGCCUGAGUUUCAUAAGGAUAGUAAAACUGAGGGACCGAUGAAGCCUGAAGACAAAUUCAGGACAGGAAAGGGCACAGUCAGGUUCCCAGUGGCUUUCCUCACUGGAAAACCAAACAUCAACAGAGGAUUGAGCAUCA
B10: chr17:35122734:35122735:+_ENSMUSG00000007050_ENSMUST00000114011|mus_mus|FALSE|FALSE (ssRNA)
RNA: GGGAGUUCUACAGUCCGACGAUCUCCAUCCCUCAAAUGUAUUACAUGUCGCCACGGAAGGGCUUAGGAUGCUGCUCCCAUCUCCAGGAAAGAUGAGAAAAAGGUACAGACUGGGAGCCAGUCCAGGACCAUUCUGCAGUUCCUCAACAGAGGAUUGAGCAUCA
B11: chr11:54532911:54532912:-_ENSMUSG00000052298_ENSMUST00000064104|mus_mus|motif|central (ssRNA)
RNA: GGGAGUUCUACAGUCCGACGAUCGCAGAGGGGCUGGAGGUGCAAUGAAAAGGCUUAAAAUGGAAAAAUUACAAUACAGUGCGGGCAGUCACAGAAAAGACCAUGCUAAGAUCCGAUCCAUGUCAAUUAAACAUUGAAAAUUCACAACAGAGGAUUGAGCAUCA
B12: chr19:16212804:16212805:+_ENSG00000167460_ENST00000300933|hu_mus|hu_hu_hu_mus_False|18_68 (ssRNA)
RNA: GGGAGUUCUACAGUCCGACGAUCAACAAUUCUGGAGUGAAGGAAAGAUGUAACAUGGAACAGCAUUCCAUCUAUUACAGAAGGCACAUGGGCAACAAUGAUCACCCCAGCAUUCUCCUACGUUGACCUUAAAGACAAUCUGUUCAACAGAGGAUUGAGCAUCA
B13: 181288587_181288707_5387_3pUTR_ENSMUSG00000000826_ENSMUST00000072334|mouse|control|control (ssRNA)
RNA: GGGAGUUCUACAGUCCGACGAUCUCAUAAUCCAGUGGCUUGGUUUGGCCAUUAAGACCAGAGGACAUGGUUACUUGCUCUGGAGUAAAAAGCUAGAGCUGUUAGGCAAGAAUUCAACCACUAAGGGGCCAGACACUGUGAGGGCAACAGAGGAUUGAGCAUCA
B14: chr10:70021928:70021929:-_ENSMUSG00000037747_ENSMUST00000162251|mus_mus|motif|central (ssRNA)
RNA: GGGAGUUCUACAGUCCGACGAUCAUGCAUGCUUCAGUGGGGACAUCUGAUGGCAGAUGGACAACAGAGGGUAAUGCUCCGGUGGGAAGACAGGGUGUGUGGGGCGGGGAAGGGGCGAAAGUGGUGUUAGCGUCCGACACUGAUCAACAGAGGAUUGAGCAUCA
B15: chr10:70021928:70021929:-_ENSMUSG00000037747_ENSMUST00000162251|mus_hu|FALSE|FALSE (ssRNA)
RNA: B7 RNA with G80U, G81A
B16: 19988787_19988907_277_5pUTR_ENSG00000144566_ENST00000273047|human|control|control (ssRNA)
RNA: GGGAGUUCUACAGUCCGACGAUCCGGCGUCGCCUGCUCUUAGCGCCGCUCCCCUCACACUGGACUGUGCGGGGCUCGUGCCGUGGUGCCGCCCCUGUCGGGCUCCGUCUCCGCCUCUCGCCGCUCCCCCUUCCUCUUUCCUUUCAACAGAGGAUUGAGCAUCA
B17: 178098831_178098951_708_CDS_ENSG00000116044_ENST00000397062|human|control|control (ssRNA)
RNA: GGGAGUUCUACAGUCCGACGAUCGAAAAAGGCUUUCUCUUGCUCCUUUUGGAGUUGUUCUUGUCUUUCCUUUUCAAGUUUUUUCUGUUUUUCCAGCUCAUACUCUUUCCGUCGCUGACUGAAGUCAAAUACUUCUCGACUUACCAACAGAGGAUUGAGCAUCA
B18: chr10:1038518:1038519:+_ENSG00000107937_ENST00000545048|hu_hu|hu_hu_hu_mus_False|68_68 (ssRNA)
RNA: GGGAGUUCUACAGUCCGACGAUCCAGUCUGUCAUGGUAAUUCUGUUGAGUAAAUUUGACUUUUCUCAUGUAAAAAUGUCGAAUCCGAUGAAUUUGAUAAUGUUUAUGAAUAACCGUUGGAGUCUUUCGUUGAGUCUUGGAUAACAACAGAGGAUUGAGCAUCA
B19: chr8:30550554:30550555:-_ENSG00000104687_ENST00000414019|hu_mus|FALSE|FALSE (ssRNA)
RNA: GGGAGUUCUACAGUCCGACGAUCGCCGGCAUUCUCCAGUUCCUCGGUGCAGUUGGAACUGAUGAGUGAAUCAAAAUUUCUCAGUACCUUAUCAUGCCUGAUCAUAAGAGAUGUCUUGGAGCCCAGGGCAGAGAGGAUGCCCGCCAACAGAGGAUUGAGCAUCA
B20: chr6:106728040:106728041:+_ENSMUSG00000013736_ENSMUST00000057578|mus_mus|FALSE|FALSE (ssRNA)
RNA: GGGAGUUCUACAGUCCGACGAUCAGGAGCCACACCAAGAUCAUAGAUCAGGUGGAUCAAAUGGUUUACAUGGUCACCAGUAAGAAUUUUCUUCAGUUCUACCCAAAUCCUCUCUCCUGAUAUUCCAGCCAAACCUUUGGCAUUCAACAGAGGAUUGAGCAUCA
B21: chr22:19452774:19452775:-_ENSG00000070010_ENST00000399523|hu_hu|hu_hu_hu_mus_False|88_108 (ssRNA)
RNA: GGGAGUUCUACAGUCCGACGAUCCUUUUCAUUAUAGUUGAUAGCAAUCACAUCCCCAGUCGUCAGACAGGCGAAGUUUCUCAAUGCAUUUUCUAAUACCGCUUUAGGGUUGGUAAUAUCCAGGAAGUCUGGGCUCUGAGGCUGCAACAGAGGAUUGAGCAUCA
B22: chr7:148083511:148083512:+_ENSMUSG00000025487_ENSMUST00000026560|mus_mus|motif|central (ssRNA)
RNA: GGGAGUUCUACAGUCCGACGAUCCAAAUCCAGCACUCGCGGCUGCACCCACGUCAUGUGAACCCGCUUGUCCACCUCGUCGGUGCUGCCUCUCACCAGCCCCACCGAGAGUGCCUUCAUCACCAGCAACUCCACCUUGUUGACCAACAGAGGAUUGAGCAUCA

Target: T1, UNK ZnF1-3
Assay: nsRBNS (natural sequence RNA bind-n-seq); RBNS binding buffer (assumed for nsRBNS): 25 mM Tris pH 7.5, 150 mM KCl, 3 mM MgCl2, 0.01% Triton X-100, 500 ug/ml BSA, 20 U/ml SUPERase-In, 4 C; UNK is unkempt and MSI1 is Musashi-1; names of the RNAs are library labels; protein concentration not given here; high values mean tight binding

Row | Binder | binding signal [enrichment R]
1 | B1 | 0.859
2 | B2 | 1.06
3 | B3 | 0.308
4 | B4 | 1.34
5 | B5 | 0.807
6 | B6 | 0.931
7 | B7 | 4.93
8 | B8 | 0.859
9 | B9 | 0.908
10 | B10 | 1.03
11 | B11 | 4.45
12 | B12 | 0.856
13 | B13 | 1.11
14 | B14 | 1.77
15 | B15 | 4.68
16 | B16 | 0.72
17 | B17 | 0.134
18 | B18 | 0.535
19 | B19 | 1.28
20 | B20 | 0.982
21 | B21 | 0.864
22 | B22 | 0.75
